# Test system: UCD52 (cells of a triple-negative basal-like breast cancer xenograft)
# Test: cell viability of combination (% of vehicle); higher = less cytotoxic
# Details: 1 µM; 72 h; partner dose: 10 nM
# Experimental: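 PDX cells were treated for 72 h with each drug at 1 µM plus carfilzomib (10 nM; 100 nM for WHIM2). Luciferase viability is expressed as percent of vehicle.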
row,Structure (SMILES),cell viability of combination
1,Cc1cc(C(C#N)c2ccc(Cl)cc2)c(Cl)cc1NC(=O)c1cc(I)cc(I)c1[O-].[Na+] (stereo not given) [Closantel Sodium] + CC(C)C[C@H](NC(=O)[C@H](CCc1ccccc1)NC(=O)CN1CCOCC1)C(=O)N[C@@H](Cc1ccccc1)C(=O)N[C@@H](CC(C)C)C(=O)[C@@]1(C)CO1 [Carfilzomib],65.9
2,Cc1cc(C(C#N)c2ccc(Cl)cc2)c(Cl)cc1NC(=O)c1cc(I)cc(I)c1O (stereo not given) [Closantel] + CC(C)C[C@H](NC(=O)[C@H](CCc1ccccc1)NC(=O)CN1CCOCC1)C(=O)N[C@@H](Cc1ccccc1)C(=O)N[C@@H](CC(C)C)C(=O)[C@@]1(C)CO1 [Carfilzomib],65.7
3,CCCCCCCCCCCC[N+](C)(C)CCOc1ccccc1.[Br-] [Domiphen Bromide] + CC(C)C[C@H](NC(=O)[C@H](CCc1ccccc1)NC(=O)CN1CCOCC1)C(=O)N[C@@H](Cc1ccccc1)C(=O)N[C@@H](CC(C)C)C(=O)[C@@]1(C)CO1 [Carfilzomib],57.1
4,CCCCCCCCCCCCCCCC[n+]1ccccc1.[Cl-] [Cetylpyridinium Chloride] + CC(C)C[C@H](NC(=O)[C@H](CCc1ccccc1)NC(=O)CN1CCOCC1)C(=O)N[C@@H](Cc1ccccc1)C(=O)N[C@@H](CC(C)C)C(=O)[C@@]1(C)CO1 [Carfilzomib],48.1
5,CCCCCCCCCCCCCCCC[N+](C)(C)C.[Br-] [Cetrimonium Bromide (CTAB)] + CC(C)C[C@H](NC(=O)[C@H](CCc1ccccc1)NC(=O)CN1CCOCC1)C(=O)N[C@@H](Cc1ccccc1)C(=O)N[C@@H](CC(C)C)C(=O)[C@@]1(C)CO1 [Carfilzomib],53.1

# From the supplement of paper PMC6992640
